Bioassay records (PubChem)
DT40 TDP1 CPT: DT40-hTDP1 cell growth loss with CPT; chicken DT40 Tdp1-/-;hTDP1 cells + 20 nM CPT, ATP luminescence, 48 h; Potency, µM (titrated, usually from 46.2 µM), for the others: at the highest dose activity change, negative = growth inhibition, usual class: inhibitors; hit rate 12% among 420,000; further: potency means the concentration at half of the fitted maximal effect; nearly all actives have a fitted effect of over 55% in size
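Chicken DT40 Tdp1-/- cells stably complemented with human TDP1 were seeded at 400 cells/well in medium containing 20 nM camptothecin, exposed to pin-transferred compounds, and grown at 37 °C for at least 48 hr. Viability was read as ATP luminescence.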
TDP1 cell noCPT: qHTS for Inhibitors of human tyrosyl-DNA phosphodiesterase 1 (TDP1): qHTS in cells in absence of CPT; DT40 Tdp1-/- hTDP1 cells, no CPT, ATP luminescence, 48 h; Potency, µM (doses to about 46.2 µM), inactives show at the top dose activity change, negative = growth inhibition, hits mostly inhibitors; hit rate 15% among 420,000; further: potency means the concentration at half of the fitted maximal effect; nearly all actives have a fitted effect of over 55% in size
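No-CPT arm: Tdp1-/-;hTDP1 DT40 cells (400/well) plus compounds, incubated ≥48 hr at 37 °C. Readout CellTiter-Glo luminescence.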
IL1B secr inh: inhibitors of inflammasome signaling (IL-1 beta secretion) | THP-1 LPS/ATP IL-1B secretion, AlphaLISA, 16 h; stronger effect = lower value | activity change, % at 57.5 µM | hit rate 4.7% among 360,000 | AID 743279; in the data active means activity change below about -50%; inconclusive means mostly about -30% to -49%
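THP-1 cells pretreated 1 hr with compounds (up to 57.5 uM final), then stimulated with LPS (250 ng/mL final) plus ATP (1.25 mM final); secreted IL-1B measured by AlphaLISA after 16 hr, decreased signal indicating inhibition.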
HT1080 IDH1KD tx: toxicity to HT-1080 IDH1 knockdown cells (counter line). Potency, µM (highest dose often 46.1 µM), for inactives: at the top dose activity, negative = toxicity, hits mostly cytotoxic. AID 686971. hit rate 2% among 360,000. HT-1080 IDH1 knockdown viability, ATP luminescence, 48 h;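 further: potency means the concentration at half of the fitted maximal effect; 0% = DMSO wells and -100% = cell-free medium wells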
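Using the IDH1-knockdown HT-1080 line run in the same batch and compound series as the NT line, viability after 48 h at 37 °C was determined by CellTiter-Glo luminescence and expressed as % activity.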
ALOX12 inh: inhibitors of human 12S-lipoxygenase ALOX12 | hit rate 1.1% among 580,000 | Potency, µM (series often up to 108 µM), without a hit: at the top dose activity change, negative = inhibition, usual class: inhibitors | P18054 | purified 12hLO, xylenol orange hydroperoxide absorbance; further: potency means the concentration at half of the fitted maximal effect
Target sequence (P18054 whole entry, looked up): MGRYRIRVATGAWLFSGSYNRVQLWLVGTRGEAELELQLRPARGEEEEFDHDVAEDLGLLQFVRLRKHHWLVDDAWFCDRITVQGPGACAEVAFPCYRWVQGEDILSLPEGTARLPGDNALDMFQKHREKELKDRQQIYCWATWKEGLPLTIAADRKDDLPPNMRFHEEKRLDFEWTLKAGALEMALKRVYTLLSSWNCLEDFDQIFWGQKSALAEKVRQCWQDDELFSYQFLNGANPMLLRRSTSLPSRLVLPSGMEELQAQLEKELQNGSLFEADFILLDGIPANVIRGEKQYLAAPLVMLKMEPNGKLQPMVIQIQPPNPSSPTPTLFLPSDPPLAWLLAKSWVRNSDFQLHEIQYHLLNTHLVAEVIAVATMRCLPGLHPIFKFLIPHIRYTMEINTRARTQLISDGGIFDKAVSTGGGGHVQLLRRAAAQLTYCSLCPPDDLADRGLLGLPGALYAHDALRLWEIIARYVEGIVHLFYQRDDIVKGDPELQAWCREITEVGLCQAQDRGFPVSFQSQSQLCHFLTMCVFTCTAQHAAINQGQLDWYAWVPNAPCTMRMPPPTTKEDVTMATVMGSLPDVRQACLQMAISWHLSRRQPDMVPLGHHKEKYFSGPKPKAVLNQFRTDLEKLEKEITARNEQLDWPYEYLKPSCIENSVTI
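Hydroperoxide product was detected by ferrous iron/xylenol orange as the 573 to 405 nm absorbance ratio. Arachidonic acid at 40 uM (final) was turned over for 30 min at room temperature by 150 nM human 12hLO, pH 7.0 Hepes buffer, after 15 min compound preincubation.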
HT1080-NT tox: kills 2HG-producing HT-1080-NT fibrosarcoma cells | HT-1080-NT fibrosarcoma viability, CellTiter-Glo ATP luminescence, 48 h | Potency, µM (top dose mostly 46.1 µM), inactives show top-dose activity, negative = less viability, most hits filed as cytotoxic | hit rate 1.6% among 360,000 | AID 686970;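 further: NT is the 2HG producing partner of a matched IDH1 knockdown line; potency means the concentration at half of the fitted maximal effect; 0% = DMSO-treated cells and -100% = media-only wells without cells; nearly all actives have a fitted effect of over 55% in size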
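Viability of the 2HG-overproducing fibrosarcoma line after 48 hours of compound exposure at 37 degrees C was determined by luminescence with CellTiter-Glo, and concentration-effect curves were then fitted and categorized.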
Starred values were filed as active, the others as inactive; ? = inconclusive; . = not tested or not shown; [ ] = dose if it differs, or a comment. Only a selection was taken, and hits are over-represented in it overall. Unless noted, the call rests on the fitted dose curve; in most records, active means well fitted curve in the direction sought with a large enough effect; inconclusive means small, poorly fitted or top-dose-only effect, or another doubt; inactive means no such curve, though single readings can be large; an effect the other way counts as inactive or inconclusive. Unless noted, on the % scale 0 is the no-effect control and ±100 the full control effect.

SMILES	DT40 TDP1 CPT	TDP1 cell noCPT	IL1B secr inh	HT1080 IDH1KD tx	ALOX12 inh	HT1080-NT tox
CCC1CCc2nc3sc(C(=O)Nc4cccc(F)c4)c(N)c3cc2C1 (stereo unspecified)	3.3µM*	2.1µM*	.	.	-13%	.
O=C(CN1C(=O)CCc2cc(Br)ccc21)NC1CCCc2ccccc21 (stereo unspecified)	.	.	.	.	-26%	.
Cc1ccc(-n2c(O)c(/C=N/NC(=O)C3COc4ccccc4O3)c3ccccc3c2=O)cc1 (stereo unspecified)	?	26µM*	45	-14%	-25%	-9%
C=CCN(CC(=O)NC(N)=O)Cc1ccccc1	.	.	.	.	9%	.
Cc1ccc(-c2cnc(CCC(=O)Nc3ccc(C(=O)OC(C)C)cc3)o2)cc1	.	.	.	.	30%	.
Cc1oc(-c2cccc(Cl)c2)nc1CSc1nc2ncccc2[nH]1	?	21µM*	.	.	0%	.
O=C(COc1ccc2ccccc2c1)Nc1ccc(Cc2ccncc2)cc1	?	?	18	-10%	11%	-19%
c1ccc(-c2cc3nc(NCc4ccc5c(c4)OCO5)ccn3n2)cc1	?	?	-9	-25%	-5%	-10%
CCC(C)Nc1nc2c(c(=O)n(C)c(=O)n2C)n1Cc1ccc(F)cc1 (stereo unspecified)	18µM*	?	15	-22%	-3%[57.4 µM]	-5%
CCCCn1c2nc3ccccc3nc2c2c(=O)n(CCC(C)C)cnc21	-15%	-24%	18	6%	-8%	-2%
O=C(OCc1c(-c2ccccc2)ncc2ccccc12)c1ccc(F)cc1	?	16µM*	8	7%	-17%	2%
Clc1ccc(-c2cnc3n2CCC3)cc1	-23%	-28%	-14	?	9%	35µM*
N#Cc1cnc2ncnn2c1N	.	.	.	.	3%	.
CC1CN(C(=O)N2CCC(C(=O)NCCC3=CCCCC3)CC2)c2ccccc2O1 (stereo unspecified)	-30%	?	.	.	?	.
CCOC(=O)c1c(C)[nH]c2cc(Br)c(OC)cc12	-1%	-22%	-9	-5%	-25%	-1%
O=S(=O)(c1cnc(Cl)c(Br)c1)N1CCc2ccccc21	16µM*	?	-103*	?	-18%	21µM*
COCCCNC(=O)c1cccc(C#N)c1	.	.	.	.	18%	.
O=C(NCC1CCN(c2ccc(S(=O)(=O)N3CCOCC3)cc2)CC1)c1ccc(Cl)cc1	15µM*	13µM*	-75*	-12%	0%	-15%
O=C(Nc1ccccc1C(F)(F)F)C12CC3CC(CC(C3)C1)C2	.	.	.	.	10%	.
CC(=O)N1CCN(S(C)(=O)=O)C[C@@H]1C(=O)N[C@H](Cc1c[nH]c2ccccc12)C(N)=O	.	.	.	.	48%	.
Cc1ccccc1C(=O)N1CCN(c2ncnc3c2cnn3-c2ccccc2)CC1	21µM*	23µM*	?	-13%	6%	-13%
O=C(NCc1ccccc1Cl)c1cnc2n(c1=O)CCS2	-5%	-4%	-1	2%	31%[57.4 µM]	2%
Cc1ccc(C2c3[nH]c4ccccc4c3CCN2C(=O)CSCc2ccc(F)cc2)cc1 (stereo unspecified)	?	23µM*	.	.	-1%	.
CCc1cccc(NC(=O)Cc2ccc(OC)c(OC)c2)c1	?	13µM*	-6	-10%	-4%	-10%
Cc1cc(Br)cn2c(Cc3ccsc3)c(-c3cccc(Cl)c3)nc12	-19%	?	7	16%	-45%	16%
SMILES	DT40 TDP1 CPT	TDP1 cell noCPT	IL1B secr inh	HT1080 IDH1KD tx	ALOX12 inh	HT1080-NT tox
CCCCCNC(=O)C(c1ccnc2ccccc12)n1c(=O)c(-c2ccccc2)nc2ccccc21 (stereo unspecified)	?	?	30	18%	0%	19%
Cc1ccc(C)c(C(=O)COc2ccccc2[N+](=O)[O-])c1	5.2µM*	10µM*	-51*	?	1%	-1%
Clc1ccc(C2=NN(c3ccccc3)C(c3ccco3)C2)cc1 (stereo unspecified)	3%	-16%	7	9%	0%	7%
COc1ccc(C2c3cc(OC)c(OC)cc3CCN2S(C)(=O)=O)cc1OC (stereo unspecified)	16µM*	21µM*	38	-9%	-7%	-2%
Cc1nc(C)c(C(=O)N[C@@H]2CN(Cc3ccncc3)C[C@H]2CN(C)C)s1	.	.	.	.	83%	.
O=C(Cn1ccn2nc(-c3ccccc3)c(CO)c2c1=O)Nc1ccc(F)c(Cl)c1	.	.	.	.	11%	.
CCOc1cccc(CNc2ccc(O)cc2)c1OCc1ccccc1Cl	13µM*	12µM*	-5	?	363%	?
Cc1[nH]nc(N)c1N=Nc1ccc(Br)cc1	.	.	.	.	-22%	.
Cc1c(NC(=O)CC(C)C)cccc1-c1nc2cccnc2s1	?	?	.	.	-15%	.
CSc1cccc(NC(=O)N2CCC(OC3CCN(Cc4ccccc4)CC3)CC2)c1	.	.	.	.	8%	.
CCCCn1c(SCC(N)=O)nc2c(sc3ccccc32)c1=O	?	?	-21	-9%	-17%	22µM*
CC(C)c1ccc(NS(=O)(=O)c2ccc3nc(-c4ccccc4)[nH]c3c2)cc1	15µM*	?	.	.	3%	.
COc1ccccc1/C=C/C(=O)OCC(=O)c1c[nH]c2ccccc12	?	21µM*	29	1%	283%	-11%
O=[N+]([O-])c1cc(S(=O)(=O)Oc2ccccc2)ccc1Cl	0.58µM*	0.58µM*	-101*	18µM*	2%	15µM*
CCn1nc(C)cc1C(=O)Sc1ccc(Cl)cc1Cl	3.7µM*	3.7µM*	-62*	?	0%	?
